From PubChem BioAssay (NCI)
Compounds without any hit were thinned out: in the full panel of roughly 83,000, 20% have a hit.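 Treatment: one concentration, 48 hours, 96-well format. Scoring: percent growth, with anything below 10 considered active.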 The source made the active and inactive calls.

Tested on: MOLT-4 leukemia
Experiment: NCI-60 one-dose screen, 48 h (100 = growth as untreated, 0 = no growth, -100 = all killed)
Conditions: 10 µM unless noted

Row | SMILES | growth
1 | Cc1ccc(-c2nc(C(Cl)Cl)nc3cc(C)nn23)cc1 | 16.7% (inactive)
2 | O=C(Nc1nc(C(=O)N2CCN(C(c3ccccc3)c3ccccc3)CC2)cs1)c1ccc(NC2CCCCC2)c([N+](=O)[O-])c1 | 77.9% (inactive)
3 | COc1cc(-c2nc3ccc(C)cc3[nH]2)ccc1OCC(=O)N=Nc1c(O)[nH]c2ccc(Cl)cc12 | -17.9% (active)
4 | C=C1C(=O)O[C@H]2[C@H]1CC/C(COC(=O)NCCCCCCCCNC(=O)OC/C1=C/CC[C@@]3(C)O[C@H]3[C@H]3OC(=O)C(=C)[C@@H]3CC1)=C\CC[C@@]1(C)O[C@@H]21 | -27.5% (active)
5 | Nc1c(C(=O)Nc2ccncc2)sc2nc3c(cc12)CCCCC3 | 40.3% (inactive)
